# Screens as filed in PubChem BioAssay.
# Shown are actives, neighbours in structure and some others; about 2% of the full set was active somewhere.
# Neddyl block – inhibitors of human cullin neddylation; TR-FRET cullin neddylation, biochemical; 360,000 tested, 0.58% active; P61081+Q13564; inhibition, % at 25 µM; in the data active means inhibition above about 36%
# DAGLB inh – blocks human DAGLB lipase activity; AID 504411; 340,000 tested, 0.059% active; HEK293T DAGLB membrane lysate, EnzChek fluorogenic substrate; Q8NCG7; inhibition, % at 5.17 µM; in the data active means inhibition above about 34%;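 further: 0% = enzyme with vehicle and 100% = wells lacking enzyme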
# Target sequence (Q8NCG7 whole entry, looked up): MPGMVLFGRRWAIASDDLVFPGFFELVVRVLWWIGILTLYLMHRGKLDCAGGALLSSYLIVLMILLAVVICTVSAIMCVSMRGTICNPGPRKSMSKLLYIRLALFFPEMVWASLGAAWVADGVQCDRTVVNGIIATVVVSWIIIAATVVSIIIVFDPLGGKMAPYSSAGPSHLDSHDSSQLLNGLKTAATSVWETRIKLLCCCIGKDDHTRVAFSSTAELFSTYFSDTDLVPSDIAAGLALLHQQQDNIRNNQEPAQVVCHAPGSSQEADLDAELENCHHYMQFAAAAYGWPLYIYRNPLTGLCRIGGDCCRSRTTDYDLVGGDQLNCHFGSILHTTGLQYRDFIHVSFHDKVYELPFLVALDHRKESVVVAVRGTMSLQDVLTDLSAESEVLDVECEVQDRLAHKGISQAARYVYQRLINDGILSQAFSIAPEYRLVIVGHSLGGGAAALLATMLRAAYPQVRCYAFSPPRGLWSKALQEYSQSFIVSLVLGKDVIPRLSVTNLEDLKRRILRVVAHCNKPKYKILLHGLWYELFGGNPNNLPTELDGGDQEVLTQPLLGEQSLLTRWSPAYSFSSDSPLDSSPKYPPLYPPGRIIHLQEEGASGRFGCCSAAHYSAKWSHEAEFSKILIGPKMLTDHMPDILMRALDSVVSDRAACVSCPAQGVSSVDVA
# ARNT-TACC3 inh – disruptors of human ARNT/TACC3 interaction. AlphaScreen His-ARNT PAS-B/GST-TACC3 binding, luminescence; TACC3 fragment carries E629A point mutation. AID 623870. inhibition, % at 9.99 µM. 390,000 tested, 0.66% active;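 active means mean inhibition of replicates at least 50% and at least half of replicates each reaching 50%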;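 further: 0% = complete ARNT plus TACC3 wells and 100% = ARNT alone without TACC3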
# HGIII-sPLA2 inh – Inhibits HGIII-sPLA2 liposome hydrolysis, primary screen | Q9NZ20 | QFRET BODIPY PC-A2 liposome hydrolysis, fluorescence | inhibition, % at 12.2 µM | 370,000 tested, 0.56% active | AID 743126;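 active means inhibition above mean plus 3 SD of compounds lying within the high and low control bounds, cut at about 19% in these data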;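 further: 0% = median of test compound wells and 100% = no enzyme DMSO wells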
# NadD block – inhibitors of Staphylococcus aureus NadD. inhibition, % at 20 µM. AID 602399. purified NadD enzyme, colorimetric absorbance read-out. 360,000 tested, 0.78% active; in the data active means inhibition above about 26%
# hGIII sPLA2 conf – human GIII-sPLA2 inhibition, confirmation; shares compounds with HGIII-sPLA2 inh; recombinant hGIII-sPLA2, BODIPY PC-A2 QFRET fluorescence; inhibition, % at 12.2 µM; 2,000 tested, 34% active; AID 743280;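 active means mean inhibition across triplicates above the hit cutoff set in the earlier primary screen, cut at about 19% in these data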;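 further: 0% = enzyme with DMSO and 100% = DMSO wells lacking enzyme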
# BODIPY interf – optically interferes with 535nm fluorescence in sPLA2 counter-screen | BODIPY FL product fluorescence interference, QFRET | inhibition, % at 12.2 µM | 2,000 tested, 8.5% active | AID 743282 | shares compounds with HGIII-sPLA2 inh;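 active means average inhibition above the solvent-only control mean plus 3 SD, cut at about 6% in these data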;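 further: 0% = DMSO with substrate plus product and 100% = DMSO with substrate alone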
# 535nm interf DR – 535nm optical interference dose response, HGIII-sPLA2 counter-screen. shares compounds with HGIII-sPLA2 inh. BODIPY FL product fluorescence interference, cell-free. IC50, µM. 240 tested, under 10 active. AID 743455;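 active means IC50 at or below 10 µM; inactive means IC50 above 10 µM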
# An asterisk follows results filed as active; / = no result shown.
SMILES,Neddyl block,DAGLB inh,ARNT-TACC3 inh,HGIII-sPLA2 inh,NadD block,hGIII sPLA2 conf,BODIPY interf,others
COC(=O)[C@@H]1C(c2c(OC)cc(OC)cc2OC)=NO[C@H]1C(=O)OC,4.4,-0.3,-4.6,20.2*,-3.1,4.7,-4.2,
CN(C1=C(NC(=O)c2ccc(Cl)cc2)C(=O)c2ccccc2C1=O)c1ccccc1,-14.6,24.6,/,44.0*,3.3,48.8*,7.6*,
COc1ccccc1NC(=O)Nc1ccc2c(c1)C(=O)N(C)C[C@H](OC)[C@H](C)CN[C@@H](C)CO2,/,/,-1.0,/,/,/,/,
Cc1ccc(S(=O)(=O)Nc2ccc(O)c(Sc3ncn[nH]3)c2)cc1,-6.8,0.3,-8.0,-58.9,-5.1,/,/,
Cc1cc(/C=N/NC(N)=S)c(C)n1-c1ccc(Cl)cc1,-0.6,1.0,/,2.4,3.6,/,/,
C[C@H](CO)N1C[C@H](C)[C@H](CN(C)S(=O)(=O)c2ccccc2)Oc2ncc(-c3cccc(C(=O)N(C)C)c3)cc2C1=O,/,/,3.9,/,/,/,/,
COc1ccc2c(c1)cc(C(=O)N/N=C/c1c(O)c(C(=O)O)cc3ccccc13)n2C,13.3,7.3,-27.8,19.2*,8.7,16.5,2.1,
COc1c(O)c(O)c2oc(-c3ccccc3)cc(=O)c2c1OC,-16.6,24.2,-4.2,31.9*,-0.7,12.6,-10.6,
CC(=O)Nc1sc(N/N=C\c2cccc(Cl)c2)nc1-c1cccs1,30.0,2.8,-2.6,25.0*,16.8,35.4*,13.6*,
CCCC(=O)Nc1ccc2c(c1)OC[C@H](C)N(Cc1nccs1)C[C@@H](C)[C@@H](OC)CN(C)C2=O,/,/,-5.1,/,/,/,/,
COc1cc2c(cc1OC)/C(=C/C(=O)c1ccccc1)NCC2,-3.5,-6.7,9.9,4.7,-4.6,/,/,
C/C=C/c1ccc2c(c1)O[C@H](CN(C)C(=O)c1ccc(F)cc1)[C@H](C)CN([C@H](C)CO)S2(=O)=O,/,/,4.9,/,/,/,/,
O=C(C[C@H]1C=C[C@@H](NC(=O)Nc2ccc(F)cc2)[C@H](CO)O1)NCc1cccc(F)c1,/,/,-7.7,/,/,/,/,
Cc1ccc(NC(=S)NNC(=O)c2nn(C)cc2Cl)cc1,3.4,0.5,28.5,33.5*,1.8,44.0*,1.9,535nm interf DR=>122
COc1ccc(-n2c(-c3cc(-c4ccccc4)sc3N)n[nH]c2=S)cc1,9.0,1.6,-8.3,26.8*,17.1,21.3*,10.3*,
Cc1cc(C)nc(SCc2ccc(C(=O)N/N=C/c3cccc(O)c3O)cc2)n1,-8.9,10.6,22.1,26.5*,23.7,38.2*,-29.0,535nm interf DR=>122
CN(C)c1ccc(C(c2ccc(N(C)C)cc2)c2ccc([N+](=O)[O-])cc2)cc1,-9.4,-5.3,5.3,19.6*,-0.6,19.0,9.2*,
Cc1ccc(OCC(=O)Nc2cc(S(=O)(=O)N3CCCCC3)ccc2C)c([N+](=O)[O-])n1,-6.1,-0.1,-17.6,20.5*,-7.1,2.6,-13.8,
Cc1[nH]c2ccc(-c3n[nH]c(=S)n3C)cc2c1C,20.5,2.2,1.4,21.0*,1.3,26.4*,3.6,
CC1CCCCN1S(=O)(=O)c1ccc(C(=O)Nc2nnc(-c3ccccc3Cl)o2)cc1 (configuration not stated),-9.1,-0.3,/,-3.8,29.6,/,/,
O=C(NCCNc1ccc([N+](=O)[O-])cc1)c1cccc(Br)c1,13.0,0.7,-3.9,23.1*,3.0,0.3,-5.3,
COc1ccc(NC(=O)N(C)C[C@H]2Oc3ccc(NS(=O)(=O)c4ccc(Cl)cc4)cc3CC(=O)N([C@H](C)CO)C[C@@H]2C)cc1,/,/,-4.5,/,/,/,/,
COc1ccccc1-c1cnc2c(c1)C(=O)N([C@@H](C)CO)C[C@H](C)[C@@H](CN(C)Cc1cccnc1)O2,/,/,-0.4,/,/,/,/,
Cc1cc(=O)n(C)c2ccccc12,9.7,-0.3,/,-3.7,2.6,/,/,
CCOc1cccc(/C=N/NC(=S)Nc2ccccc2[N+](=O)[O-])c1O,-1.1,24.2,-3.7,24.1*,18.3,51.6*,13.8*,
O=C(C[C@@H]1CC[C@H]2[C@@H](COC[C@H](O)CN2S(=O)(=O)c2ccccc2)O1)Nc1ccccc1,/,/,-5.5,/,/,/,/,
COc1cccc(C(=O)Oc2ccc(/C=N/Nc3ccc(C(=O)O)cc3)cc2OC)c1,7.2,3.3,12.3,-64.2,5.4,/,/,
CCn1c(C2CCN(S(=O)(=O)c3ccc(OC)cc3)CC2)n[nH]c1=S,7.7,4.5,17.9,21.3*,13.5,15.6,-1.1,
O=C(O)c1ccccc1C(=O)Nc1cccc([N+](=O)[O-])c1,-20.4,0.5,/,4.3,0.6,/,/,
